# Data: the supplement of paper PMC8728848
# Only a selection was taken, and the strongest signals are over-represented in it overall.
# How the values were obtained:
# Assay in all cases: glycan array binding signal (z-score within array); higher = stronger binding
# Conditions in all cases: glycan notation: IUPAC condensed, linker removed
# [1] = biological target: 3dGal(b1-3)[Fuc(a1-4)]Glc
# Summary of the method: (§1)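 Arrays were curated from the Consortium for Functional Glycomics database, 3228 in total, and kept only where the protein sequence was available. Binding is expressed as a within-array Z-score. This score was averaged across arrays of the same protein sequence at different concentrations or buffers and across linkers, and negative values can be read as non-binding.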
# [2] = biological target: Fuc(a1-3)[3dGal(b1-4)]Glc
# Summary of the method: as §1
# [3] = biological target: Fuc(a1-3)[Gal(b1-4)]GlcNAc(b1-3)Gal(b1-4)Glc
# Summary of the method: as §1
# [4] = biological target: Fuc(a1-3)[Gal6S(b1-4)]GlcNAc(b1-3)Gal(b1-4)Glc
# Summary of the method: as §1
# Gal(a1-6)Glc = biological target: Gal(a1-6)Glc
# Summary of the method: as §1
# Gal(b1-4)Glc = biological target: Gal(b1-4)Glc
# Summary of the method: as §1
# [5] = biological target: Gal(b1-4)GlcNAc(b1-2)Man(a1-3)[Man(a1-6)]Man(b1-4)GlcNAc(b1-4)GlcNAc
# Summary of the method: as §1
# [6] = biological target: Gal(b1-4)GlcNAc(b1-3)[Fuc(a1-3)[Gal(b1-4)]GlcNAc(b1-6)]Gal(b1-4)Glc
# Summary of the method: as §1
# Glc(a1-3)Glc = biological target: Glc(a1-3)Glc
# Summary of the method: as §1
# [7] = biological target: Glc(a1-4)Glc(a1-4)Glc(a1-4)Glc(a1-4)Glc(a1-4)Glc(a1-4)Glc(a1-4)Glc
# Summary of the method: as §1
# [8] = biological target: Glc(a1-4)Glc(a1-4)Glc(a1-4)Glc(a1-4)Glc(a1-4)Glc(a1-4)Glc(a1-4)Glc(a1-4)Glc(a1-4)Glc
# Summary of the method: as §1
# [9] = biological target: Glc(a1-4)Glc(a1-4)Glc(a1-4)Glc(a1-4)Glc(a1-4)Glc(a1-4)Glc(a1-4)Glc(a1-4)Glc(a1-4)Glc(a1-4)Glc(a1-4)Glc
# Summary of the method: as §1
# [10] = biological target: Glc(a1-4)Glc(a1-4)Glc(a1-4)Glc(a1-4)Glc(a1-4)Glc(a1-4)Glc(a1-4)Glc(a1-4)Glc(a1-4)Glc(a1-4)Glc(a1-4)Glc(a1-4)Glc
# Summary of the method: as §1
# Glc(a1-6)Glc(a1-6)Glc = biological target: Glc(a1-6)Glc(a1-6)Glc
# Summary of the method: as §1
# [11] = biological target: Glc(b1-3)Glc(b1-3)Glc(b1-3)Glc
# Summary of the method: as §1
# Glc(b1-6)Glc = biological target: Glc(b1-6)Glc
# Summary of the method: as §1
# GlcA(b1-3)Gal(b1-4)Glc = biological target: GlcA(b1-3)Gal(b1-4)Glc
# Summary of the method: as §1
# [12] = biological target: GlcNAc(b1-2)[GlcNAc(b1-4)]Man(a1-3)[GlcNAc(b1-2)[GlcNAc(b1-4)][GlcNAc(b1-6)]Man(a1-6)][GlcNAc(b1-4)]Man(b1-4)GlcNAc(b1-4)GlcNAc
# Summary of the method: as §1
# [13] = biological target: GlcNAc(b1-3)[GlcNAc(b1-6)]Gal
# Summary of the method: as §1
# [14] = biological target: GlcNAc(b1-4)GlcNAc(b1-4)GlcNAc(b1-4)GlcNAc(b1-4)GlcNAc(b1-4)GlcNAc
# Summary of the method: as §1
# [15] = biological target: Kdn(a2-3)Gal(b1-3)GlcNAc(b1-3)Gal(b1-4)Glc
# Summary of the method: as §1
# [16] = biological target: Kdn(a2-3)Gal(b1-4)[Fuc(a1-3)]GlcNAc(b1-3)Gal
# Summary of the method: as §1
# Man(a1-3)Man = biological target: Man(a1-3)Man
# Summary of the method: as §1
# Man(a1-3)Man(b1-4)GlcNAc = biological target: Man(a1-3)Man(b1-4)GlcNAc
# Summary of the method: as §1
# [17] = biological target: Man(b1-4)Man(b1-4)Man(b1-4)Man(b1-4)Man(b1-4)Man
# Summary of the method: as §1
# [18] = biological target: Neu5Ac(a2-3)Gal(b1-3)GlcNAc(b1-3)[Fuc(a1-3)[Gal(b1-4)]GlcNAc(b1-6)]Gal(b1-4)Glc
# Summary of the method: as §1
# Neu5Ac(a2-3)Gal(b1-4)Glc = biological target: Neu5Ac(a2-3)Gal(b1-4)Glc
# Summary of the method: as §1
# [19] = biological target: Neu5Ac(a2-3)Gal(b1-4)[Fuc(a1-3)]GlcNAc(b1-6)Gal(b1-4)Glc
# Summary of the method: as §1
# [20] = biological target: Neu5Ac(a2-3)Gal6S(b1-4)[Fuc(a1-3)]GlcNAc(b1-3)Gal(b1-4)Glc
# Summary of the method: as §1
# [21] = biological target: Neu5Ac(a2-6)Gal(b1-3)GlcNAc(b1-3)[Fuc(a1-3)[Gal(b1-4)]GlcNAc(b1-6)]Gal(b1-4)Glc
# Summary of the method: as §1
# [22] = biological target: Neu5Ac(a2-8)Neu5Ac(a2-8)Neu5Ac(a2-3)Gal(b1-4)Glc
# Summary of the method: as §1
# [23] = biological target: Neu5Ac9Me(a2-3)Gal(b1-4)Glc
# Summary of the method: as §1
# [24] = biological target: Neu5Gc(a2-6)Gal(b1-4)GlcNAc(b1-2)Man(a1-3)[Neu5Gc(a2-6)Gal(b1-4)GlcNAc(b1-2)Man(a1-6)]Man(b1-4)GlcNAc(b1-4)GlcNAc
# Summary of the method: as §1
# [25] = biological target: Xyl(b1-2)[Man(a1-3)][Man(a1-6)]Man(b1-4)GlcNAc(b1-4)[Fuc(a1-3)]GlcNAc
# Summary of the method: as §1
binder,measurement,setting,value
"ZG16p (Homo sapiens), O60844 (protein) ARSSSYSGEYGGGGGKRFSHSGNQLDGPITALRVRVNTYYIVGLQVRYGKVWSDYVGGRNGDLEEIFLHPGESVIQVSGKYKWYLKKLLFVTDKGRYLSFGKDSGTSFNAVPLHPNTVLRFISGRSGSLIDAIGLHWDVYPSSCSRC",glycan array binding signal (z-score),[1],-0.327
same,glycan array binding signal (z-score),[2],-0.025
same,glycan array binding signal (z-score),[3],-0.178
same,glycan array binding signal (z-score),[4],-0.328
same,glycan array binding signal (z-score),Gal(a1-6)Glc,-0.272
same,glycan array binding signal (z-score),Gal(b1-4)Glc,-0.133
same,glycan array binding signal (z-score),[5],-0.273
same,glycan array binding signal (z-score),[6],-0.328
same,glycan array binding signal (z-score),Glc(a1-3)Glc,2.88
same,glycan array binding signal (z-score),[7],1.93
same,glycan array binding signal (z-score),[8],1.95
same,glycan array binding signal (z-score),[9],4.4
same,glycan array binding signal (z-score),[10],2.82
same,glycan array binding signal (z-score),Glc(a1-6)Glc(a1-6)Glc,0.475
same,glycan array binding signal (z-score),[11],0.797
same,glycan array binding signal (z-score),Glc(b1-6)Glc,2.7
same,glycan array binding signal (z-score),GlcA(b1-3)Gal(b1-4)Glc,-0.328
same,glycan array binding signal (z-score),[12],-0.42
same,glycan array binding signal (z-score),[13],0.435
same,glycan array binding signal (z-score),[14],-0.328
same,glycan array binding signal (z-score),[15],-0.328
same,glycan array binding signal (z-score),[16],-0.328
same,glycan array binding signal (z-score),Man(a1-3)Man,2.78
same,glycan array binding signal (z-score),Man(a1-3)Man(b1-4)GlcNAc,2.31
same,glycan array binding signal (z-score),[17],-0.328
same,glycan array binding signal (z-score),[18],-0.328
same,glycan array binding signal (z-score),Neu5Ac(a2-3)Gal(b1-4)Glc,-0.276
same,glycan array binding signal (z-score),[19],-0.328
same,glycan array binding signal (z-score),[20],-0.328
same,glycan array binding signal (z-score),[21],-0.328
same,glycan array binding signal (z-score),[22],-0.328
same,glycan array binding signal (z-score),[23],-0.328
same,glycan array binding signal (z-score),[24],-0.282
same,glycan array binding signal (z-score),[25],-0.369
